Results on 18 molecules are retold here after PubChem BioAssay (NCI).

Holding throughout (assay): NCI-60 one-dose screen, 48 h (100 = growth as untreated, 0 = no growth, -100 = all killed)
Conditions in all cases: 10 µM unless noted

For assay [1], the system named is T-47D breast.
Assay [2] concerns BT-549 breast.
The test system of assay [3] is MDA-MB-435 melanoma.
For assay [4], the system named is SW-620 colon.
For assay [5], the system named is MCF7 breast.
In assay [6] the test system is HCT-116 colon.
The test system of assay [7] is HCC-2998 colon.
For assay [8], the system named is KM12 colon.

SMILES strings stand for the structures. This is part of a sample that, as a whole, favours compounds with a hit. Of some 83,000 tested, about 20% had one in any assay.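 Activity criterion: percent growth below 10, measured after cells in 96-well plates were exposed to a single compound concentration for 48 hours.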 A number with no mark means an inactive call. Calls of active or inactive are those of the source.

For the molecule `COc1ccc(/C=C/C(=O)Nc2cc(/C=C\c3cc(OC)c(OC)c(OC)c3)cc(OC)c2OC)cc1OC`, the growth was 6.43% (active) in assay [1]; 8.93% (active) in assay [2]; -35% (active) in assay [3]; 35.2% in assay [4]; 16.8% in assay [5]; 19.2% in assay [6]. The growth is 55.6% in assay [7] and 17.1% in assay [8].
As to `C=C(C)[C@@H]1CC[C@]2(C(=O)N[C@H](CO)Cc3ccccc3)CC[C@]3(C)[C@H](CC[C@@H]4[C@@]5(C)CCCNC(C)(C)[C@@H]5CC[C@]43C)[C@@H]12`, the growth in assay [1] is -58% (active); in assay [2] it was -88.1% (active); in assay [3] it was -93.6% (active); in assay [4], -82.3% (active); in assay [5] it was -69.7% (active); in assay [6] it was -94.8% (active). Further, the growth in assay [7] is -84.7% (active); in assay [8], -80.7% (active).
For `COc1ccc(-c2nc([C@@H](C)Sc3nc(N)cc(N)n3)c(C)s2)cc1OCCN1CCOCC1`, the growth in assay [1] was 99.5%; in assay [2], 96.1%; in assay [3], 110%; in assay [4] it was 107%; in assay [5], 101%; in assay [6] it was 103%. The growth in assay [7] was 83.9%; in assay [8] it was 104%.
For the molecule `CCOC(=O)Oc1c(OC)cc(C(=O)c2ccc(OC)c(OC(=O)CCl)c2OC)cc1OC`, the growth in assay [1] was 36.2%; in assay [2], 42.4%; in assay [3] it was -35.9% (active); in assay [4], 21.9%; in assay [5] it was 16.6%; in assay [6] it was 11.4%. Moreover, the growth was 43.3% in assay [7] and 21.9% in assay [8].
For `C=C1C(=O)O[C@H]2[C@H]1CC/C(CNC(=O)c1cccc3ccccc13)=C\CC[C@@]1(C)O[C@@H]21`, the growth in assay [1] is 46%; in assay [2], 46.9%; in assay [3], 40.2%; in assay [4], 16.5%; in assay [5], 24.4%; in assay [6] it was -21.6% (active). The growth in assay [7] is 88%; in assay [8], 83.2%.
Consider `O=C(NO)c1ccc(-n2nc(-c3ccccc3)c3ccccc32)cc1`, for which the growth in assay [1] is 37.3%; in assay [2], 67.2%; in assay [3], 84.7%; in assay [4], 41.2%; in assay [5], 22.4%; in assay [6], 7.64% (active). Besides, the values for the growth in assay [7] and in assay [8] were 44.1% and 71.8%, respectively.
With `N#C/C(=C\c1c(-c2ccccc2)[nH]c2ccccc12)C(=O)c1ccc(Cl)cc1`, the growth is 84.9% in assay [1]; 64.7% in assay [2]; 13.5% in assay [3]; 21.1% in assay [4]; -27.9% (active) in assay [5]; 30.9% in assay [6]. For the same molecule, the growth is 30.7% in assay [7] and 20% in assay [8].
`COc1cc(/C=N/O)nc(-c2ccccn2)c1`: the growth was 37.5% in assay [1]; 33.7% in assay [2]; 23.6% in assay [3]; 27.4% in assay [4]; 15.9% in assay [5]; 20.9% in assay [6]. For the same molecule, the values for the growth in assay [7] and in assay [8] were 26.4% and 23%, respectively.
In the case of `COC1=CC(=O)c2ccccc2C1=O`, the growth is 59% in assay [1]; 85% in assay [2]; -48.2% (active) in assay [3]; 108% in assay [4]; 56.9% in assay [5]; 29.9% in assay [6]. For the same molecule, the growth in assay [7] was 107%; in assay [8] it was 94.8%.
Turning to `COc1cc(NC(C)CCCNC(=O)CCC(=O)NCCCNCCCCCCCCCCNCCCNC(=O)CCC(=O)NCCCC(C)Nc2cc(OC)cc3cccnc23)c2ncccc2c1` (centres undefined), the growth is 28.5% [8 µM] in assay [1]; 95.5% [8 µM] in assay [2]; 75.8% [8 µM] in assay [3]; 73.4% [8 µM] in assay [4]; 24.3% [8 µM] in assay [5]; 69.4% [8 µM] in assay [6]. For the same molecule, the growth in assay [7] is 79.8% [8 µM]; in assay [8] it was 89.2% [8 µM].
`CN1CCN(C(=O)[C@]23CCC(C)(C)C[C@H]2C2=CC[C@@H]4[C@@]5(C)C/C(=C/c6ccncc6)C(=O)C(C)(C)[C@@H]5CC[C@@]4(C)[C@]2(C)CC3)CC1`: the growth in assay [1] is 37%; in assay [2] it was 80.2%; in assay [3], 48.2%; in assay [4], 33.8%; in assay [5] it was 18.1%; in assay [6], 16.4%. Further, the growth in assay [7] was 43.8%; in assay [8], 45.8%.
For the molecule `COc1cc(NC(C)CCCNC(=O)CCC(=O)NCCCNCCCCCCCCNCCCNC(=O)CCC(=O)NCCCC(C)Nc2cc(OC)cc3cccnc23)c2ncccc2c1` (centres undefined), the growth in assay [1] was 7.63% (active); in assay [2], 95.2%; in assay [3] it was 70.7%; in assay [4] it was 78%; in assay [5] it was 34.6%; in assay [6], 52.5%. Besides, the growth is 69.5% in assay [7] and 82.1% in assay [8].
Take `C=C1C(=O)O[C@H]2[C@H]1CC/C(COC(=O)NCc1c[nH]c3ccc(F)cc13)=C\CC[C@@]1(C)O[C@@H]21`: the growth is -58.3% (active) in assay [1]; -51.6% (active) in assay [2]; -63.5% (active) in assay [3]; -72.4% (active) in assay [4]; 22.4% in assay [5]; -86.7% (active) in assay [6]. The growth in assay [7] was 68.3%; in assay [8] it was 33.5%.
Take `COc1cc(/C=C\C(=O)O)ccc1OCc1ccccc1`: the growth in assay [1] is 82.1%; in assay [2], 112%; in assay [3], 119%; in assay [4] it was 105%; in assay [5], 96%; in assay [6] it was 95.2%. In addition, the growth in assay [7] and in assay [8] was 104% each time.
Turning to `C/C(=N\NC(=O)CSc1nc2ccccc2c(=O)n1Cc1ccc(S(N)(=O)=O)cc1)c1ccc(F)cc1`, the growth is 96.7% in assay [1]; 112% in assay [2]; 104% in assay [3]; 104% in assay [4]; 96.1% in assay [5]; 102% in assay [6]. Also, the growth in assay [7] was 112%; in assay [8], 105%.
With `CCCCCCCCCCCCCCCC[N+]1(C)CCN(SN2CC[N+](C)(CCCCCCCCCCCCCCCC)CC2)CC1`, the growth in assay [1] is 102%; in assay [2] it was 87.7%; in assay [3], 95.7%; in assay [4] it was 57.7%; in assay [5], 76.9%; in assay [6], 31.6%. The values for the growth in assay [7] and in assay [8] were 70% and 78.2%, respectively.
On to `Cc1ncc(C(=O)Nc2ccc(CN3CCN(C)CC3)c(C(F)(F)F)c2)cc1C#Cc1cnc(N)cc1C#N`, for which the growth was 57.8% in assay [1]; 38% in assay [2]; -95.8% (active) in assay [3]; -57.4% (active) in assay [4]; -75.6% (active) in assay [5]; -71.5% (active) in assay [6]. The figures for the growth in assay [7] and in assay [8] were 54.5% and -83.1% (active), respectively.
Turning to `CC(=O)[C@@H]1CC[C@]2(C(N)=O)CC[C@]3(C)[C@H](CC[C@@H]4[C@@]5(C)CCCNC(C)(C)[C@@H]5CC[C@]43C)[C@@H]12`, the growth in assay [1] was 93.9%; in assay [2], 87.1%; in assay [3] it was 83.9%; in assay [4], 90.4%; in assay [5] it was 72.1%; in assay [6] it was 65.1%. Moreover, the values for the growth in assay [7] and in assay [8] were 92% and 90.5%, respectively.
